In the supplement of paper PMC10127200:
Where a name gives a salt, the structure may show the parent alone.

How the values were obtained:
Assay in all cases: Euclidean distance of Cell Painting phenotypic profile (signed KS, 77 features) to DMSO centroid (dimensionless distance); 5 or 10 uM (library dependent); higher = stronger phenotypic change vs DMSO (phenoactivity)
Settings in all cases: 48 h
786-O = test system: 786-O
Summary of the method: (§1)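 Library compounds were applied at 10 or 5 uM, depending on the library, with 0.1% DMSO final, for 48 h to five cancer lines and a healthy fibroblast line. After staining, cells were imaged confocally at 20X across 9 fields per well, and Harmony extracted 77 features, each scored as a signed Kolmogorov-Smirnov statistic against vehicle wells on the same plate. Phenoactivity is the Euclidean distance between each profile and the median vehicle profile, with profiles first plate-position corrected, correlation-weighted and averaged over replicates at the top dose.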

A549 = test system: A549
Summary of the method: as §1

DU145 = test system: DU145
Summary of the method: as §1

FB = test system: FB
Summary of the method: as §1

HEPG2 = test system: HEPG2
Summary of the method: as §1

OVCAR4 = test system: OVCAR4
Summary of the method: as §1

Compound	Euclidean distance (786-O)	Euclidean distance (A549)	Euclidean distance (DU145)	Euclidean distance (FB)	Euclidean distance (HEPG2)	Euclidean distance (OVCAR4)
CO/N=C(\C(=O)N[C@@H]1C(=O)N2C(C(=O)OCOC(=O)C(C)(C)C)=C(/C=C\c3scnc3C)CS[C@H]12)c1csc(N)n1 [Cefditoren Pivoxil]	1.06	0.732	1.67	1.03	2.12	1.5
CC(C)C[C@H](NC(=O)[C@@H](COC(C)(C)C)NC(=O)[C@H](Cc1ccc(O)cc1)NC(=O)[C@H](CO)NC(=O)[C@H](Cc1c[nH]c2ccccc12)NC(=O)[C@H](Cc1cnc[nH]1)NC(=O)[C@@H]1CCC(=O)N1)C(=O)N[C@@H](CCCNC(=N)N)C(=O)N1CCC[C@H]1C(=O)NNC(N)=O [Goserelin Acetate]	1.49	0.535	2.39	0.568	0.784	1.07
CC(=C(CCOC(=O)C(C)C)SSC(CCOC(=O)C(C)C)=C(C)N(C=O)Cc1cnc(C)nc1N)N(C=O)Cc1cnc(C)nc1N (stereo in doubt) [Sulbutiamine]	1.35	0.871	0.854	1.12	0.637	1.49
CC(C)(C)NCC(O)c1cc(O)cc(O)c1 (configuration not stated) [Terbutaline Sulfate]	1.21	0.707	0.835	1.27	0.547	0.825
Cc1cc(/C=C/C#N)cc(C)c1Nc1ccnc(Nc2ccc(C#N)cc2)n1 [Rilpivirine]	1.85	2.11	1.55	1.69	0.573	0.925
NCCc1c[nH]cn1 [Histamine Phosphate]	1.2	0.956	1.77	1.25	1.23	1.04
CC1CS(=O)(=O)CCN1/N=C/c1ccc([N+](=O)[O-])o1 (configuration not stated) [Nifurtimox]	1.55	0.675	1.08	0.936	1.04	1.33
CCCCCCCCN=C(N)NC(N)=NCc1ccc(Cl)c(Cl)c1 [Olanexidine Hydrochloride semihydrate]	5.91	4.86	6.25	6.15	3.98	5.78
COc1ccc(S(=O)(=O)Nc2cccnc2Nc2ccc(O)cc2)cc1	2.73	2.61	3.18	2.99	3.33	3.12
CN(C)c1ccc2nc3ccc(=[N+](C)C)cc-3sc2c1 [Methylene Blue]	2.57	2.62	1.71	3.26	2.63	2.92
CC(CNC(=O)c1cccnc1)NC(=O)c1cccnc1 (configuration not stated) [Nicaraven]	1.31	0.748	1	1	2.29	1.91
COC(c1ccccc1)(c1ccccc1)[C@H](Oc1nc(C)cc(C)n1)C(=O)O [Ambrisentan]	1.45	0.738	1.17	0.718	2.03	1.52
CC[C@H]1[C@@H](O)[C@@H]2[C@H](CC[C@]3(C)[C@@H]([C@H](C)CCC(=O)O)CC[C@@H]23)[C@@]2(C)CC[C@@H](O)C[C@@H]12 [Obeticholic Acid]	0.797	0.614	0.878	0.944	0.851	0.844
CN(C)c1ccc(-c2nc3ncc(Cl)c(N4CCN(CC(=O)Nc5nccs5)CC4)c3[nH]2)cc1	1.74	1.55	1.32	1.56	0.715	1.59
CCCc1nn(C)c2c(=O)[nH]c(-c3cc(S(=O)(=O)N4CCN(C)CC4)ccc3OCC)nc12 [Sildenafil Mesylate]	1.12	0.763	0.989	1	0.692	0.995
CC[N+](CC)(CC)CCOc1cccc(OCC[N+](CC)(CC)CC)c1OCC[N+](CC)(CC)CC [Gallamine Triethiodide]	0.82	0.878	1.08	1.22	1.06	1.04
CC1OC2(CS1)CN1CCC2CC1 (configuration not stated) [Cevimeline]	1.52	1.3	0.896	1.55	0.72	1.48
COc1ccc(F)c(F)c1C(=O)c1cnc(NC2CCN(S(C)(=O)=O)CC2)nc1N	2.79	3.51	2.68	2.58	3.18	4.31
CC(C)(Oc1ccc(Cl)cc1)C(=O)O [Clofibric Acid]	0.903	0.74	0.644	0.793	0.498	0.547
CCCOC(C(=O)OC1CCN(C)CC1)(c1ccccc1)c1ccccc1 [Propiverine hydrochloride]	1.73	1.08	1.34	1.33	1.39	1.35
CC1CNc2c(cccc2S(=O)(=O)N[C@@H](CCCNC(=N)N)C(=O)N2CC[C@@H](C)C[C@@H]2C(=O)O)C1 (some centres not stated) [Argatroban]	0.618	0.352	0.62	0.896	0.99	0.903
COc1ccc2[nH]c([S@@+]([O-])Cc3ncc(C)c(OC)c3C)nc2c1 [Esomeprazole Sodium]	1.75	1.36	1.05	0.915	1.26	1.34
CN1CCN(c2ccc3nc(-c4c(N)c5c(F)cccc5[nH]c4=O)[nH]c3c2)CC1 [Dovitinib (TKI-258) Dilactic Acid]	2.81	3.4	2.01	4.28	0.932	1.96
NC(=NCCCCCCN=C(N)N=C(N)Nc1ccc(Cl)cc1)N=C(N)Nc1ccc(Cl)cc1 [Chlorhexidine?2HCl]	2.98	3.13	2.18	1.67	2.59	2.56

Compound	Euclidean distance (786-O)	Euclidean distance (A549)	Euclidean distance (DU145)	Euclidean distance (FB)	Euclidean distance (HEPG2)	Euclidean distance (OVCAR4)
C=C(C)[C@@H]1CC[C@]2(C(=O)O)CC[C@]3(C)[C@H](CC[C@@H]4[C@@]5(C)CC[C@H](O)C(C)(C)[C@@H]5CC[C@]43C)[C@@H]12 [Betulinic acid]	1	0.893	0.693	0.844	0.744	0.866
CO[C@H]1/C=C\C=C(/C)C(=O)NC2=CC(=O)C(NCCN(C)C)=C(C[C@@H](C)C[C@H](OC)[C@H](O)[C@@H](C)/C=C(\C)[C@@H]1OC(N)=O)C2=O	2.76	2.89	4.03	3.32	3.56	2.71
COc1ccc2cc([C@H](C)C(=O)O)ccc2c1 [Naproxen]	0.797	0.78	1.05	0.816	1.13	1.28
C[C@@H](O)[C@H]1C(=O)N2C(C(=O)O)=C(S[C@@H]3CN[C@H](C(=O)N(C)C)C3)[C@H](C)[C@H]12 [Meropenem]	1.75	1.63	0.873	1.2	1.05	1.15
CC(N)C12CC3CC(CC(C3)C1)C2 (configuration not stated) [Rimantadine]	0.735	0.64	0.671	1.35	0.621	1.37
CNC(=O)c1cc(Oc2ccc(NC(=O)Nc3cc(C(C)(C)C)nn3-c3ccc4ncccc4c3)c(F)c2)ccn1 [DCC-2036 (Rebastinib)]	2.89	3.75	4.62	2.57	2.72	2.63
O=C1NCC2(CCN(CCc3ccccc3)CC2)O1 [Fenspiride HCl]	0.914	1.2	1.2	1.2	1.08	1.26
CCn1c(=O)c(-c2cc(NC(=O)Nc3ccccc3)c(F)cc2Br)cc2cnc(NC)cc21	1.21	1.59	1.77	2.62	1.61	1.1
C=CC(=O)N1CCC[C@@H](n2nc(-c3ccc(Oc4ccccc4)cc3)c3c(N)ncnc32)C1	1.76	2.16	2.61	2.35	1.42	2.38
CNCC(=O)O [Sarcosine]	1.77	0.92	1.05	1.13	0.831	1.75
CCOc1ccc(C[C@H]2NC(=O)CCSSC[C@@H](C(=O)N3CCC[C@H]3C(=O)N[C@@H](CCCN)C(=O)NCC(N)=O)NC(=O)[C@H](CC(N)=O)NC(=O)[C@H]([C@@H](C)O)NC(=O)[C@H]([C@@H](C)CC)NC2=O)cc1 [Atosiban Acetate]	1.21	1.46	1.05	1.59	1.37	1.9
N[C@H]1C[C@@H]1c1ccc(-c2cccc(O)c2)cc1	1.26	1.27	1.07	1.18	0.624	1.45
CCCC(CCC)C(=O)O [Valproic acid sodium salt (Sodium valproate)]	0.85	0.706	0.534	0.529	0.677	0.959
Cc1cc(C(C)Nc2ccccc2)c2nc(N3CCOCC3)cc(=O)n2c1 (configuration not stated)	1.4	1.16	1.61	1.62	1.29	2.37
CC[C@@H]1C(=O)N(C)c2cnc(Nc3ccc(C(=O)NC4CCN(C)CC4)cc3OC)nc2N1C1CCCC1	3.46	3.75	3.25	3.72	2.48	3.25
CS(=O)(=O)c1cccc(C[C@H](NC(=O)c2c(Cl)cc3c(c2Cl)CCN(C(=O)c2ccc4ccoc4c2)C3)C(=O)O)c1 [Lifitegrast]	1.08	0.823	1.53	1.16	0.431	1.27
Cc1ncc([N+](=O)[O-])n1CCOC(=O)c1ccccc1 [Metronidazole Benzoate]	0.984	1.41	0.885	1.58	0.486	0.922
CN1CCC(=C2c3ccccc3C=Cc3ccccc32)CC1 [Cyproheptadine hydrochloride]	0.781	1.06	1.24	1.89	2.26	0.968
O=C(O)CC[C@H]1CC[C@@](c2cc(F)ccc2F)(S(=O)(=O)c2ccc(Cl)cc2)CC1	1.76	1.71	0.876	1.8	1.76	1.58
CCC(Cc1c(I)cc(I)c(N)c1I)C(=O)O (configuration not stated) [Iopanoic acid]	0.512	0.937	0.812	1.22	0.765	0.713
NC(=O)[C@@H]1CSSCCC(=O)N[C@@H](CCCCN=C(N)N)C(=O)NCC(=O)N[C@@H](CC(=O)O)C(=O)N[C@@H](Cc2c[nH]c3ccccc23)C(=O)N2CCC[C@H]2C(=O)N1 [Eptifibatide Acetate]	1.66	1.02	0.993	1.11	0.664	1.36
CC(C)N1CCN(c2ccc(Nc3ncc4cc5n(c4n3)C3(CCCCC3)CNC5=O)nc2)CC1	3.19	1.63	2.41	3.71	2.1	2.34
Oc1ccc2c(c1)CC[C@H](c1ccccc1)[C@@H]2c1ccc(OCCN2CCCC2)cc1 [Lasofoxifene Tartrate]	2.93	2.42	3.01	2.8	4.32	2.5
